Assay [1] can be described thus: APR_HepG2_CellCycleArrest_24hr: Apredica 24-hour HepG2 Assay for Cell Cycle Arrest (AID 2282905).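 Note: cell cycle arrest scored as ratio of 2N to 4N nuclear DNA content.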 The following applies: imaging, actives raise or lower the signal. Summed up: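 After 24 h exposure at 0.39–200 uM in 0.5% DMSO, fixed cells received Hoechst 33342 staining. Imaging quantified per-nucleus DNA content; gain or loss fitted against DMSO controls.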
Assay [2] can be described thus: APR_HepG2_NuclearSize_24hr: Apredica 24-hour HepG2 Assay for Nuclear Size (AID 2282907). Conditions: high-content imaging, actives raise or lower the signal. Summed up: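 Nuclear size from Hoechst 33342-stained, formaldehyde-fixed HepG2 nuclei imaged by high-content microscopy, after 24 h dosing at ten concentrations from 0.39 to 200 uM in 0.5% DMSO; gain or loss relative to DMSO baseline.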

The nature of assay [3]: APR_HepG2_CellLoss_24hr: Apredica 24-hour HepG2 Assay for Cell Loss (AID 2282908).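 For AC50: fit in both directions so a hit may be cell loss or gain.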 Conditions: high-content imaging. Summed up: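 Nuclei stained with Hoechst 33342 after formaldehyde fixation (3.7%) were imaged at 20x to count cells. Exposure lasted 24 hr, at ten concentrations from 0.39 to 200 uM in duplicate, with 0.5% v/v DMSO. Fit bidirectional, relative to DMSO.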
A short description of assay [4]: APR_HepG2_MicrotubuleCSK_24hr: Apredica 24-hour HepG2 Assay for Microtubule CSK Stabilty (AID 2282909). The following applies: HepG2 microtubule cytoskeleton imaging, actives raise or lower the signal. Summed up: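 Fixed HepG2 cells were stained for alpha-tubulin and imaged after 24 hr exposure to ten concentrations spanning 0.39–200 uM in 0.5% DMSO. Signal change was fitted in both directions relative to DMSO; taxol was the positive control.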

Assay [5] can be described thus: APR_HepG2_MitoticArrest_24hr: Apredica 24-hour HepG2 Assay for Mitotic Arrest (AID 2282910). Conditions: high-content imaging, actives raise or lower the signal. Summed up:
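Treatment lasted 24 hr in the human HepG2 line at 0.39–200 uM, solvent held at 0.5% DMSO. Fixed cells were stained with Hoechst 33342 and anti-phospho-histone H3, imaged at 20x, and analysed by gain- or loss-of-signal fitting against DMSO.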

Assay [6] in a line: APR_HepG2_MitoMembPot_24hr: Apredica 24-hour HepG2 Assay for Mitochondrial Membrane Potential (AID 2282911). The following applies: imaging, actives raise or lower the signal. Summed up:
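HepG2 human liver cells were exposed 24 hr to compounds at 0.39–200 uM (final DMSO 0.5% v/v) in duplicate. MitoTracker Red CMXRos (250 nM, 30 min) was loaded before formaldehyde fixation; fluorescence was imaged by ArrayScan HCS and fitted bidirectionally versus DMSO.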

A short description of assay [7]: APR_HepG2_MitoMass_24hr: Apredica 24-hour HepG2 Assay for Mitochondrial Mass (AID 2282912). The following applies: high-content imaging, actives raise or lower the signal. Summed up: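 Endpoint is MitoTracker Red CMXRos (250 nM, 30 min, pre-fixation) intensity from 20x high-content imaging, nuclei located by Hoechst. Human HepG2 cells received ten concentrations from 0.39 to 200 uM in 0.5% DMSO for 24 hr, duplicate wells. Bidirectional fit relative to DMSO.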

The nature of assay [8]: APR_HepG2_CellCycleArrest_72hr: Apredica 72-hour HepG2 Assay for Cell Cycle Arrest (AID 2282914). Conditions: high-content imaging, actives raise or lower the signal. Summed up: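 HepG2 cells were exposed to compounds at 0.39–200 uM (0.5% v/v DMSO final, duplicates) for 72 hr, fixed in 3.7% formaldehyde, permeabilized and stained with Hoechst 33342. Nuclear DNA content was quantified by high-content imaging; gain or loss of signal was fitted bidirectionally against DMSO.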

Assay [9] in a line: APR_HepG2_CellLoss_72hr: Apredica 72-hour HepG2 Assay for Cell Loss (AID 2282915). Conditions: high-content imaging. Summed up:
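HepG2 cells were exposed for 72 hr to compounds at 0.39–200 uM (ten concentrations, duplicate) in 0.5% v/v final DMSO. Nuclei were stained with Hoechst 33342 after 3.7% formaldehyde fixation, imaged at 20x, and counted; fits bidirectional versus DMSO.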

The nature of assay [10]: APR_HepG2_P-H2AX_72hr: Apredica 72-hour HepG2 Assay for H2AX Phosphorylation (AID 2282916).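 Note: phospho-histone H2A.x immunostain intensity per cell marking DNA damage.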 Conditions: imaging, actives raise or lower the signal. Summed up: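 Phospho-histone H2A.x immunofluorescence, multiplexed with Hoechst and c-Jun, quantified by high-content imaging. Compounds applied to HepG2 for 72 h across ten concentrations (0.39–200 uM, 0.5% DMSO), in duplicate; DMSO baseline.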

Assay [11] in a line: APR_HepG2_MitoMembPot_72hr: Apredica 72-hour HepG2 Assay for Mitochondrial Membrane Potential (AID 2282917). Conditions: imaging, actives raise or lower the signal. Summed up:
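HepG2 cells exposed 72 h to compounds at 0.39–200 uM (0.5% v/v DMSO, duplicates); MitoTracker Red CMXRos 250 nM loaded 30 min before 3.7% formaldehyde fixation, imaged by HCS fluorescence. Bidirectional fit versus DMSO.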

Assay [12] can be described thus: APR_HepG2_MitoticArrest_72hr: Apredica 72-hour HepG2 Assay for Mitotic Arrest (AID 2282918). Conditions: high-content imaging, actives raise or lower the signal. Summed up: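 HepG2 cells were exposed for 72 hr to compound at 0.39–200 uM (10 concentrations, duplicate) in 0.5% v/v DMSO, fixed in 3.7% formaldehyde, immunostained for phospho-histone H3 with Hoechst 33342 and imaged by high-content fluorescence; bidirectional fits versus DMSO.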

Assay [13] can be described thus: APR_HepG2_MicrotubuleCSK_72hr: Apredica 72-hour HepG2 Assay for Microtubule CSK Stabilty (AID 2282919). The following applies: HepG2 microtubule cytoskeleton, high-content imaging, actives raise or lower the signal. Summed up: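 Ten-point dosing (0.39–200 uM, 0.5% DMSO) of HepG2 for 72 hr, with taxol as the cytoskeletal positive control. The cells were formaldehyde-fixed and then stained with alpha-tubulin/Cy5 and Hoechst. Imaging at 20x used a −2 um Z offset for tubulin.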

Assay [14] in a line: APR_HepG2_P-H2AX_24hr: Apredica 24-hour HepG2 Assay for H2AX Phosphorylation (AID 2282920). The following applies: high-content imaging, actives raise or lower the signal. Summed up: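 HepG2 human liver cells were exposed for 24 hr to compounds at 0.39–200 uM in duplicate, with 0.5% v/v DMSO final. Fixed cells were immunostained for phospho-histone H2A.x plus Hoechst 33342, imaged by HCS fluorescence, and fitted bidirectionally against DMSO.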

Assay [15] can be described thus: APR_HepG2_StressKinase_72hr: Apredica 72-hour HepG2 Assay for Stress Kinase (AID 2282921). The following applies: HepG2 stress kinase (phospho-c-Jun) imaging, actives raise or lower the signal. Summed up:
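Stress kinase signal is phospho-c-Jun immunofluorescence (1:500 primary, Cy3 secondary) in fixed, permeabilized human HepG2 cells imaged at 20x. Exposure lasted 72 hr over ten concentrations from 0.39 to 200 uM, 0.5% DMSO, in duplicate. Bidirectional fit versus DMSO.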

Assay [16] is described as follows: APR_HepG2_StressKinase_24hr: Apredica 24-hour HepG2 Assay for Stress Kinase (AID 2282922). Conditions: HepG2 stress kinase (phospho-c-Jun) imaging, actives raise or lower the signal. Summed up:
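After 24 hr compound treatment (up to 200 uM, final DMSO 0.5% v/v), HepG2 cells are fixed and multiplex-labeled; phospho-c-Jun intensity is captured by high-content fluorescence imaging and analyzed relative to DMSO.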

Assay [17] can be described thus: APR_HepG2_p53Act_72hr: Apredica 72-hour HepG2 Assay for p53 Activation (AID 2282923).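 Note: average cellular p53 protein immunofluorescence intensity in HepG2 cells.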 The following applies: high-content imaging, actives raise or lower the signal. Summed up: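 After 72 h with compound (ten points, 0.39 to 200 uM, final DMSO 0.5% v/v), fixed HepG2 cells were labelled with sheep anti-p53 and Hoechst 33342 and imaged; gain or loss versus DMSO scored.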

Assay [18] in a line: APR_HepG2_MitoMass_72hr: Apredica 72-hour HepG2 Assay for Mitochondrial Mass (AID 2282924).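 Note: MitoTracker Red CMXRos stain intensity per cell imaged as mitochondrial mass.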 Conditions: high-content imaging, actives raise or lower the signal. Summed up:
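Steps: treat HepG2 72 hr (0.39–200 uM, duplicate wells); load MitoTracker Red CMXRos, 250 nM, 30 min; fix with 3.7% formaldehyde, permeabilise with 0.5% Triton X-100; capture images, nuclei via Hoechst 33342; fit bidirectionally against DMSO.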

A short description of assay [19]: APR_HepG2_p53Act_24hr: Apredica 24-hour HepG2 Assay for p53 Activation (AID 2282913).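 Note: p53 protein immunofluorescence averaged per cell in HepG2 with Hoechst nuclei.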 Conditions: high-content imaging, actives raise or lower the signal. Summed up:
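HepG2 cells exposed 24 hr to compounds at 0.39–200 uM (10 concentrations, duplicate), final DMSO 0.5% v/v. After formaldehyde fixation and Triton permeabilization, p53 was immunolabeled (sheep anti-p53, Cy5 secondary) with Hoechst 33342 nuclear counterstain, then imaged by high-content fluorescence microscopy.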

The nature of assay [20]: APR_HepG2_NuclearSize_72hr: Apredica 72-hour HepG2 Assay for Nuclear Size (AID 2282925). The following applies: high-content imaging, actives raise or lower the signal. Summed up:
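Compounds (0.39–200 uM, final DMSO 0.5%) were applied to HepG2 for 72 hr. Cells were then formaldehyde-fixed, permeabilized and labelled with Hoechst 33342. Nuclear diameter was quantified from six images per well.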

The structures appear in SMILES notation. The source made the active and inactive calls. Rule for the calls: active = hit-call score of the fitted dose curve at least 0.9, where 1 is the maximum; inactive = score below 0.9.

For the compound `CCOc1cccc(C2(N3CCN(c4ccccc4)CC3)CCC(C)CC2)c1` (stereo unspecified), the compound was classed as inactive in [1], in assay [2], in assay [3], in [4], in assay [5] and in assay [6]. Besides, the compound was called inactive in [7], in assay [8], in assay [9], in assay [10], in assay [11] and in assay [12]. Besides, the result in assay [13], in assay [14], in assay [15], in assay [16], in assay [17] and in [18] was inactive.
With `COc1cc(C=O)cc2c1[C@H](COC(N)=O)[C@]1(OC(C)=O)ON2C[C@H]2[C@@H]1N2C(C)=O`, the outcome in [1], in [2], in [3], in [4], in [5] and in assay [7] was inactive. In addition, the result in assay [19], in assay [8], in assay [9], in assay [10], in assay [11] and in assay [12] was inactive. In addition, the outcome in [14], in assay [15], in assay [16], in assay [17], in assay [18] and in assay [20] was inactive. Moreover, the AC50 in assay [6] is 0.474 µM (active).
For `CC(C)(OOC(C)(C)c1ccccc1)c1ccccc1`, the AC50 in assay [1] was 36.4 µM (active); in assay [3], 69.6 µM (active); in assay [4], 77.2 µM (active); in assay [5], 29.9 µM (active); in assay [7], 19.6 µM (active); in assay [9] it was 44.4 µM (active). For the same compound, the concentration at half-maximal activity (AC50) in [12] was 41.9 µM (active). Moreover, the compound was classed as inactive in [2], in assay [6], in assay [19], in assay [8], in [10] and in assay [11]. Also, the outcome in assay [13], in assay [14], in [15], in assay [16], in assay [17] and in assay [18] was inactive.
Regarding `Nc1ccc([N+](=O)[O-])cc1`, the result in assay [1], in [2], in assay [3], in assay [4], in [5] and in [6] was inactive. For the same compound, the compound was called inactive in assay [7], in assay [8], in [9], in assay [10], in [11] and in assay [12]. Also, the call in assay [13], in assay [14], in [15], in [16], in assay [17] and in assay [18] was inactive. In assay [20], the result was inactive.
As for `O=[N+]([O-])c1ccc(Oc2ccc(Cl)cc2Cl)cc1`, the call in assay [1], in [2], in assay [4], in assay [5], in assay [6] and in assay [7] was inactive. The call in assay [19], in assay [8], in [10], in assay [11], in assay [13] and in assay [14] was inactive. For the same compound, the outcome in [15], in assay [16], in [17] and in assay [18] was inactive. The figures for the AC50 in assay [3], in assay [9] and in [12] were 80.8 µM (active), 89.7 µM (active) and 71 µM (active), respectively.
For `Nc1ccc(Cl)cc1N`, the AC50 was 0.162 µM (active) in assay [1]; 0.944 µM (active) in assay [19]; 1.46 µM (active) in assay [8]; 1.1 µM (active) in assay [9]; 5.9 µM (active) in [10]; 2.4 µM (active) in assay [12]. The AC50 in [14] was 1.2 µM (active); in [17], 3.54 µM (active). The outcome in assay [2], in [3], in assay [4], in [5], in [6] and in assay [7] was inactive. The compound was called inactive in [11], in [15], in assay [16], in assay [18] and in assay [20].
For `CC(C)N(Cc1ccccc1)C(=O)C(C)(C)C`, the outcome in [1], in [2], in assay [3], in [4], in assay [5] and in assay [6] was inactive. The result in [7], in assay [8], in assay [9], in [10], in assay [11] and in [12] was inactive. The compound was called inactive in assay [13], in assay [14], in assay [15], in [16], in assay [17] and in assay [18].

For the origin of these results see PubChem BioAssay (EPA / NIEHS).
